From PubChem BioAssay (Tox21)
Values joined by “and” are separate entries in the source; they are usually repeats but may differ in a detail not shown here. Identical values can stand only once. Inconclusive results are not listed. Entries that show only a call come without a potency. Some structures have more than one record in an assay (separate samples or runs), and their calls can disagree. Active and inactive are the calls of the source. Unless noted, calls come from the whole dose curve; as a rule, active = well fitted curve in the direction sought with a large enough effect in the repeat runs; inconclusive = weak or mixed curves; inactive = no such curve, though single readings can be large; an effect the other way counts as inactive or inconclusive.

How the values were obtained:
[1] = qHTS assay to identify small molecule agonists of the hypoxia (HIF-1) signaling pathway - cell viability counter screen (AID 1224844; calls by dose curve; note: nearly all actives have a fitted effect of over 50% in size)
How it was run: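 Multiplexed with the HRE beta-lactamase assay, this viability read used CellTiter-Glo luminescence (30 min, RT) on HRE-bla ME-180 cells treated 17 hrs with compounds in 0.5% dialyzed FBS medium.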

[2] = qHTS assay to identify small molecule agonists of H2AX (AID 1224845; active = well fitted activation curve with a large enough effect in the signal ratio in the repeat runs, not every such curve was filed as active; the % refers to the signal ratio)
How it was run: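 Wild-type CHO-K1 cells, plated overnight, exposed 3hr at 37C to 15 concentrations (0.76% DMSO final). Lysed, then HTRF anti-pH2AX (S139) cryptate and anti-H2AX-d2 antibodies, 24 hr room temperature; 665/620 nm emission read.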

[3] = qHTS assay to identify small molecule agonists of the hypoxia (HIF-1) signaling pathway (AID 1224846; active = well fitted activation curve with a large enough effect in the signal ratio in the repeat runs, not every such curve was filed as active; the % refers to the signal ratio)
How it was run: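 Hypoxia-pathway activation was scored as increased beta-lactamase from an HRE-controlled reporter in ME-180 cells; plated at 2,000 cells per well with 0.5% dialyzed FBS, they were exposed 17 hrs to compounds and then given CCF4-AM.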

[4] = qHTS assay to identify small molecule agonists of H2AX - cell viability counter screen (AID 1224847; calls by dose curve; note: nearly all actives have a fitted effect of over 30% in size; note: potency is the fitted concentration of half-maximal effect)
How it was run: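 Quantitative HTS viability measurement: CHO-K1 wild-type cells in serum (10% FBS) medium, short 3 hr drug exposure at 37C with 0.76% DMSO, CellTiter-Glo luminescent detection.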

[5] = qHTS RealTime-Glo MT Cell Viability Assay in HepG2 cells - 24 hour (AID 1224867); note: nearly all actives have a fitted effect of over 50% in size
How it was run: (§1)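 HepG2 cells (600/well) were dispensed with RealTime-Glo reagents, incubated 5 h at 37 °C, then treated with compounds in DMSO for up to 40 h. Nonlytic NanoLuc luminescence reflecting viable cells was read at each stated time point.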

[6] = qHTS RealTime-Glo MT Cell Viability Assay in HEK293 cells - 32 hour (AID 1224868); note: nearly all actives have a fitted effect of over 50% in size; note: potency is the fitted concentration of half-maximal effect
How it was run: (§2)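 HEK293 cells seeded with NanoLuc/prosubstrate reagent, rested 5 h at 37 C, then dosed and kept at 37 C up to 40 h. Nonlytic real-time luminescence from viable cells read at 0, 8, 16, 24, 32 and 40 h.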

[7] = A CellTox Green Cytotoxicity Assay to monitor cytotoxicity in HEK293 cells - 0 hour (AID 1224869); note: nearly all actives have a fitted effect of over 50% in size
How it was run: (§3)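 Seeding of HEK293 cells together with cytotoxicity dye preceded a 5 h incubation at 37 C/5% CO2. Test compounds in DMSO were then added and fluorescence monitored across 40 h.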

[8] = qHTS RealTime-Glo MT Cell Viability Assay in HepG2 cells - 40 hour (AID 1224870); note: nearly all actives have a fitted effect of over 50% in size
How it was run: (§4)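 HepG2 cells (600/well) mixed with RealTime-Glo MT reagent, settled 5 h at 37 C/5% CO2 before compound addition. Nonlytic NanoLuc luminescence from viable-cell prosubstrate reduction read repeatedly during 40 h treatment at 37 C.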

[9] = A CellTox Green Cytotoxicity Assay to monitor cytotoxicity in HEK293 cells - 40 hour (AID 1224871); note: nearly all actives have a fitted effect of over 45% in size; note: potency is the fitted concentration of half-maximal effect
How it was run: as §3

[10] = qHTS RealTime-Glo MT Cell Viability Assay in HEK293 cells - 16 hour (AID 1224872)
How it was run: as §2

[11] = qHTS RealTime-Glo MT Cell Viability Assay in HepG2 cells - 8 hour (AID 1224873); note: nearly all actives have a fitted effect of over 55% in size
How it was run: as §4

[12] = qHTS RealTime-Glo MT Cell Viability Assay in HEK293 cells - 40 hour (AID 1224874); settings: RealTime-Glo luminescence; max response: stronger effect = lower value; note: nearly all actives have a fitted effect of over 50% in size; note: potency is the fitted concentration of half-maximal effect
How it was run: (§5)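 Tox21 screen in HEK293 using RealTime-Glo MT chemistry, with cells and reagent co-dispensed. Luminescence proportional to viable cell number was captured at intervals during 40 h compound exposure at 37 C.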

[13] = A CellTox Green Cytotoxicity Assay to monitor cytotoxicity in HEK293 cells - 24 hour (AID 1224875); note: series mostly up to about 77 µM; nearly all actives have a fitted effect of over 45% in size
How it was run: as §3

[14] = A CellTox Green Cytotoxicity Assay to monitor cytotoxicity in HepG2 cells - 16 hour (AID 1224876); note: nearly all actives have a fitted effect of over 45% in size
How it was run: (§6)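 Nonlytic assay: viable cells exclude the dye, so fluorescence scales with cell death. HepG2 at 600 cells/well, compounds added after 5 h, signal read across 40 h.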

[15] = qHTS RealTime-Glo MT Cell Viability Assay in HepG2 cells - 32 hour (AID 1224877); note: nearly all actives have a fitted effect of over 55% in size
How it was run: as §1

[16] = A CellTox Green Cytotoxicity Assay to monitor cytotoxicity in HepG2 cells - 24 hour (AID 1224878); note: nearly all actives have a fitted effect of over 45% in size
How it was run: as §6

[17] = A CellTox Green Cytotoxicity Assay to monitor cytotoxicity in HepG2 cells - 40 hour (AID 1224879); note: nearly all actives have a fitted effect of over 40% in size; note: potency is the fitted concentration of half-maximal effect
How it was run: as §6

[18] = qHTS RealTime-Glo MT Cell Viability Assay in HEK293 cells - 0 hour (AID 1224880)
How it was run: as §5

| SMILES | Potency [1] | Potency [2] | outcome [3] | Potency [4] | outcome [5] | Potency [6] | Potency [7] | outcome [8] | Potency [9] | Potency [10] | outcome [11] | max response [12] | Potency [13] | Potency [14] | outcome [15] | Potency [16] | Potency [17] | Potency [18] | Potency [12] |
| --- | --- | --- | --- | --- | --- | --- | --- | --- | --- | --- | --- | --- | --- | --- | --- | --- | --- | --- | --- |
| N[C@@H](Cc1c[nH]c2ccccc12)C(=O)O | inactive | inactive | inactive | inactive | inactive | inactive | inactive | inactive | inactive | inactive | inactive | 11.5% (inactive) | inactive | inactive | inactive | inactive | inactive | inactive |  |
| CCN1CCCC1=O | inactive | inactive | inactive | inactive | inactive | inactive | inactive | inactive | inactive | inactive | inactive | 0.414% (inactive) and 1.37% (inactive) | inactive | inactive | inactive | inactive | inactive | inactive |  |
| COCC(C)N (stereo not drawn) | inactive | inactive | inactive | inactive | inactive | inactive | inactive | inactive | inactive | inactive | inactive | 4.72% (inactive) and 4.68% (inactive) | inactive | inactive | inactive | inactive | inactive | inactive |  |
| C#C[C@]1(O)CC[C@H]2[C@@H]3CCc4cc(O)ccc4[C@H]3CC[C@@]21C | inactive | inactive | inactive | 100 µM (active) and 61.9 µM (active) | inactive | 8.65 µM (active) and 19.5 µM (active) | inactive | inactive | 12.2 µM (active) and inactive | inactive | inactive |  | inactive | inactive | inactive |  | 17.3 µM (active) and 19.5 µM (active) | inactive | 6.87 µM (active) and 21.9 µM (active) |
| NC(N)=NC(N)=NCCc1ccccc1 | inactive | inactive | inactive | inactive | inactive | inactive | inactive | inactive | inactive | inactive | inactive |  | inactive | inactive | inactive |  | inactive | inactive | 6.16 µM (active) |
